Over roughly 68,000 sequences, “fluorescence intensity (a.u.)” has its median near 9,100; the highest 2% begin near 16,000. The list comes from a sample in which the highest values are over-represented; it also holds similar and randomly drawn sequences.
These sequences were tested against OsWRKY34 (Oryza sativa, UniProt Q0JBA9 1-250) (assay: protein-binding microarray (RPBM); PBS, 2% BSA, 51.3 ng/ul salmon testes DNA, 50 uM zinc acetate, 200 nM TF, 25 C, 1 h; high values mean tight binding). Conditions: protein: recombinant; tags: N-terminal polyhistidine and DsRed monomer fusion (pET32a); label: CyDye5-dUTP incorporated in the synthesized complementary strand; 3' TTTTT single-stranded linker to array surface; dsDNA, one strand shown.
Sequence of OsWRKY34 (Q0JBA9 entry or part of it): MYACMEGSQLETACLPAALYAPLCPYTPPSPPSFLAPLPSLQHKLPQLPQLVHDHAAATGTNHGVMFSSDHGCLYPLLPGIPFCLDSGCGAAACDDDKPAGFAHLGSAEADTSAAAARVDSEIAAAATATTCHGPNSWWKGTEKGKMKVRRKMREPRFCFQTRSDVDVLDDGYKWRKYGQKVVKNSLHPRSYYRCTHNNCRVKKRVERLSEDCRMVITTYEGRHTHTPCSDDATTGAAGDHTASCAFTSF
In short: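 Binding signal is defined as the fluorescence intensity of each feature in arbitrary units, read on an Axon 4000B scanner. Transcription factors with N-terminal polyhistidine and DsRed fusions came from E. coli BL21-CodonPlus and were purified on Ni–NTA. They were incubated at 200 nM for 1 h at 25 °C on a custom Agilent array that had been made double-stranded with Cy5-dUTP, with 50 µM zinc acetate present, and the array was washed.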
“GGCTTTTTTGTTGGGCTTCTTTTGATCAAAAACGTTGTTTCGGAGTCACCTAGTGCAG” was tested, and the binding signal was 12000 fluorescence intensity (a.u.).
“ATCGCCGCAACCACCAACCTCTCGAGGCCGTTCGAATCCCCGGAGTCACCTAGTGCAG” was tested, and the binding signal was 12300 fluorescence intensity (a.u.).
“GGGTGGAGCTGAACTGATGGGCCGAACTATGTATGGTTGGCGGAGTCACCTAGTGCAG” was tested, and the binding signal was 9030 fluorescence intensity (a.u.).
In the case of “ATGGTTCGATTATTGGTGGAGTTCTCTCTCGGTTTCTCCGCGGAGTCACCTAGTGCAG”, the binding signal is reported as 10600 fluorescence intensity (a.u.).
“ATTTTGACTTTTTGGTTGCGCTATTTGATTACTCGTCTTACGGAGTCACCTAGTGCAG” was tested, and the binding signal was 19400 fluorescence intensity (a.u.).
With “TGTCTTGGTCTTGTGGCGTTTATTGTTGCCGTCTGAGCGACGGAGTCACCTAGTGCAG” the binding signal was 11000 fluorescence intensity (a.u.).
In the case of “GCTTGCAGGGCTTGGTTGTTTCTTCTTCCGTTTTTTTTTACGGAGTCACCTAGTGCAG”, the binding signal is reported as 13600 fluorescence intensity (a.u.).
In the case of “TTCTTATTCTGTCGGTTGTGTGGTGGCAGGGCAGTTAATTCGGAGTCACCTAGTGCAG”, the binding signal is reported as 8630 fluorescence intensity (a.u.).
In the case of “ACTCTTATTGTTCAAATGAAAATGCTAGGGGTATAACTGCCGGAGTCACCTAGTGCAG”, the binding signal is reported as 8340 fluorescence intensity (a.u.).
For “GGCCCCACGTTTCATCCTCACGACCGTGTCCAACCCAGGGCGGAGTCACCTAGTGCAG”, the binding signal was 10300 fluorescence intensity (a.u.).
In the case of “GGTCTGGTTTTATCGGTTTATATGTGTGTGTTTTTTTTGTCGGAGTCACCTAGTGCAG”, the binding signal is reported as 33500 fluorescence intensity (a.u.).
For “GCTCGCTTTCTCAGGTCTTTCTCTTCCCCGTATCCCCACTCGGAGTCACCTAGTGCAG”, the binding signal was 10500 fluorescence intensity (a.u.).
With “TGCTCGGACCATTCCCCGCCCACCATCGCTGCACACTTTTCGGAGTCACCTAGTGCAG” the binding signal was 17200 fluorescence intensity (a.u.).
For “CCTTCTTGTCCTGCTCCCGCGCCGGCTCCGACCGGGTCCTCGGAGTCACCTAGTGCAG”, the binding signal was 8600 fluorescence intensity (a.u.).
For “AATCCATTTCCCATTCGCCATTCCCCATCCTTATCTCTTACGGAGTCACCTAGTGCAG”, the binding signal was 8660 fluorescence intensity (a.u.).
In the case of “GTTTGGGATGTCGCGGGGATTTAGGGGCGGTGGGTGGTTTCGGAGTCACCTAGTGCAG”, the binding signal is reported as 39300 fluorescence intensity (a.u.).
In the case of “GTGTTGTGTTTATTTTTTTATAATATCCATGATTGTAATCCGGAGTCACCTAGTGCAG”, the binding signal is reported as 9640 fluorescence intensity (a.u.).
“GATTGTATATGCCTGATAGGACTAGTTAGTGTGTTTTCTTCGGAGTCACCTAGTGCAG” was tested, and the binding signal was 9220 fluorescence intensity (a.u.).
With “CTGTATTTGACTGTTACTGCTTTTGGATTTTGTTTCATTTCGGAGTCACCTAGTGCAG” the binding signal was 10800 fluorescence intensity (a.u.).
For “GCGCTTCTGACCACCACGTGCATTTCCATTTCCCGCTGCACGGAGTCACCTAGTGCAG”, the binding signal was 12700 fluorescence intensity (a.u.).
“ATATAGCTTGCTTGTTCGGTTGTTCCACTGTTCCGTGAGGCGGAGTCACCTAGTGCAG” was tested, and the binding signal was 8310 fluorescence intensity (a.u.).
In the case of “GGTTATTTATTTTTATTGGTTTCCCCATTACTGTTGACAGCGGAGTCACCTAGTGCAG”, the binding signal is reported as 8360 fluorescence intensity (a.u.).
In the case of “TCCCGATATCATATTATAACCCTTCTAGAAATCTAATGTTCGGAGTCACCTAGTGCAG”, the binding signal is reported as 8160 fluorescence intensity (a.u.).
For “ATTCTGTTATGAACTATGTAAACCTTCTCATGTATATTCACGGAGTCACCTAGTGCAG”, the binding signal was 8840 fluorescence intensity (a.u.).
In the case of “GGCCATCATCATTTGTTCCTCATCTTACTCTAGCTTCTCCCGGAGTCACCTAGTGCAG”, the binding signal is reported as 9470 fluorescence intensity (a.u.).
For “CTCTCTGTGTGTGTGTTTGCTTTCTTGGGCTGTATCGACTCGGAGTCACCTAGTGCAG”, the binding signal was 11800 fluorescence intensity (a.u.).
In the case of “AAGCTGGTTTGGCTAATTGTGTTGTGTAACTATAAATCTTCGGAGTCACCTAGTGCAG”, the binding signal is reported as 8280 fluorescence intensity (a.u.).
For “CGCCCACCCACGCATCCATCCATCGATCGCAGCCAAATTCCGGAGTCACCTAGTGCAG”, the binding signal was 9430 fluorescence intensity (a.u.).
In the case of “TCATTCCGATTTGGTGGGGTTTGAGTTTGATTGATTCTTTCGGAGTCACCTAGTGCAG”, the binding signal is reported as 19300 fluorescence intensity (a.u.).
With “AATTGGGTTCGAATTTTTCTCTGGTTCGCTTGTGATTTTGCGGAGTCACCTAGTGCAG” the binding signal was 8240 fluorescence intensity (a.u.).
In the case of “TTGCGTTTTGGGTGGTGAATTTTGATTTTGATTCTTTTTTCGGAGTCACCTAGTGCAG”, the binding signal is reported as 12700 fluorescence intensity (a.u.).
In the case of “CGTCGCTTGGGGTGGTGTTGGTGGTTCTGAATTTTGATTGCGGAGTCACCTAGTGCAG”, the binding signal is reported as 19200 fluorescence intensity (a.u.).
In the case of “CATTTAGTTTGGGATGGGGTGGTTGATCCGATTTTTTCTGCGGAGTCACCTAGTGCAG”, the binding signal is reported as 14700 fluorescence intensity (a.u.).
In the case of “TGCTGTGGTGTGGTGTGGTGTGAATTTTGTTGATTGGTCGCGGAGTCACCTAGTGCAG”, the binding signal is reported as 8750 fluorescence intensity (a.u.).
With “CATGGGAATTTTGGTGGGATGGGGATGGAGAATTGAGCAACGGAGTCACCTAGTGCAG” the binding signal was 8700 fluorescence intensity (a.u.).
In the case of “ACATGGGAATTTTGGTGGGATGGGGATGGGGAATTGACCTCGGAGTCACCTAGTGCAG”, the binding signal is reported as 14100 fluorescence intensity (a.u.).
“TTGATTTTGCTCGTGGTGTGTGTTTGTGTTTGGTATGGTTCGGAGTCACCTAGTGCAG” was tested, and the binding signal was 18400 fluorescence intensity (a.u.).
For “ACATGGGAATTTTGGTGGGATGGGGATGGGGATGGGGAATCGGAGTCACCTAGTGCAG”, the binding signal was 34000 fluorescence intensity (a.u.).
For “GCTTCCTTGTCCGATTTGGTGGTTGATTCGTGTTTTTGCTCGGAGTCACCTAGTGCAG”, the binding signal was 9300 fluorescence intensity (a.u.).
With “GGTTTGTTCGTGTCTTTTGTGGTGATTGCATTTGATTGGGCGGAGTCACCTAGTGCAG” the binding signal was 9920 fluorescence intensity (a.u.).
“GCGCCGTCCCTTCGGGCCCACAAGCCGTCCACCCACTTCCCGGAGTCACCTAGTGCAG” was tested, and the binding signal was 11300 fluorescence intensity (a.u.).
“TATATATATATATATATATATATATATATATATAAAGAGACGGAGTCACCTAGTGCAG” was tested, and the binding signal was 11100 fluorescence intensity (a.u.).
“TTCCGGCCCGCGTTCTTTTTGAAGTCCAGTTTACGTCCTTCGGAGTCACCTAGTGCAG” was tested, and the binding signal was 10800 fluorescence intensity (a.u.).
For “ATGTTTACGTGCAACACATTATGGTTCTCTTCTCTGTAAACGGAGTCACCTAGTGCAG”, the binding signal was 8230 fluorescence intensity (a.u.).
For “CCCCGGAAGGGGCGGGGAGGGGAGGGCGGCAGCGGCGCCGCGGAGTCACCTAGTGCAG”, the binding signal was 18500 fluorescence intensity (a.u.).
“CATGTCGTCGTCGTGGTGGTGGTGGTGGTGGTGGGGCGGGCGGAGTCACCTAGTGCAG” was tested, and the binding signal was 43400 fluorescence intensity (a.u.).
In the case of “ATACTCTCATTTTTGTTTGCTCTATTCTTTGCTTTTAGAACGGAGTCACCTAGTGCAG”, the binding signal is reported as 10200 fluorescence intensity (a.u.).
With “ATGGGGTTGACTTTTTTTTAGGGATTGCTAGGTGCACCGTCGGAGTCACCTAGTGCAG” the binding signal was 20100 fluorescence intensity (a.u.).
With “CTACTCCCTCCATTTCGAAATGTTTGACACCGTTGACTTTCGGAGTCACCTAGTGCAG” the binding signal was 13900 fluorescence intensity (a.u.).
“AGTAGGTTGTTGGTTTTGTACCTTTGGGCTCTTTGCCTTTCGGAGTCACCTAGTGCAG” was tested, and the binding signal was 10900 fluorescence intensity (a.u.).
In the case of “CTCTCATGTATATACATTAATTATGTTTTTGTCCCCATTTCGGAGTCACCTAGTGCAG”, the binding signal is reported as 9950 fluorescence intensity (a.u.).
“ATTGATTGATTGGTTGGTTGGTTGGTTGGGTTGATCGATGCGGAGTCACCTAGTGCAG” was tested, and the binding signal was 20300 fluorescence intensity (a.u.).
In the case of “GGGGATTTTTTTTTCGGATCCAGAACGATCAGAGAGGGAGCGGAGTCACCTAGTGCAG”, the binding signal is reported as 9300 fluorescence intensity (a.u.).
For “TTGGGTTTAGGGCGGTAATTCGGTTGACCGCGATAGTTCACGGAGTCACCTAGTGCAG”, the binding signal was 12400 fluorescence intensity (a.u.).
